This is an account of results in PubChem BioAssay (NCI).

Experiment [1] can be described thus: NCI Yeast Anticancer Drug Screen. Data for the rad50 strain (AID 155).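 Note: 0% = growth of vehicle-only cultures of the same strain.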 Particulars: S. cerevisiae rad50 strain growth inhibition, stronger effect = higher value; at 50.0 µM unless noted. Summed up: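 Relative growth inhibition (compound vs vehicle) was measured in yeast with a defined repair-gene alteration.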
Experiment [2] in a line: NCI Yeast Anticancer Drug Screen. Data for the mec2-1 strain (AID 157). Particulars: S. cerevisiae mec2-1 strain, stronger effect = higher value; at 50.0 µM unless noted. Summed up: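 Each compound was tested on mec2-1 yeast, a strain altered in DNA damage repair or cell cycle control. Growth inhibition is reported relative to vehicle.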
Experiment [3] can be described thus: NCI Yeast Anticancer Drug Screen. Data for the sgs1 mgt1 strain (AID 161).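 Note: 0% = growth of cultures given vehicle only.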 Particulars: S. cerevisiae sgs1 mgt1 strain, stronger effect = higher value; at 50.0 µM unless noted. Summed up: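 Mutant yeast exposed to compound; growth scored against vehicle-only wells.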
Experiment [4] is described as follows: NCI Yeast Anticancer Drug Screen. Data for the cln2 rad14 strain (AID 165).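 Note: 0% = growth equal to vehicle treated cultures.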 Particulars: S. cerevisiae cln2 rad14 strain, stronger effect = higher value; at 50.0 µM unless noted. An outline of the steps:
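Test compounds were added to cln2 rad14 yeast cultures; inhibition of growth was then determined by comparison with vehicle treatment.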

Experiment [5] can be described thus: NCI Yeast Anticancer Drug Screen. Data for the bub3 strain (AID 167). Conditions: S. cerevisiae bub3 mutant strain, stronger effect = higher value; at 50.0 µM unless noted. An outline of the steps:
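Screening used yeast with an engineered genetic alteration affecting cell cycle control. Compound-exposed cultures were compared with vehicle cultures, and reduced growth was taken as inhibition.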

Experiment [6] can be described thus: NCI Yeast Anticancer Drug Screen. Data for the mlh1 rad18 strain (AID 175). Particulars: S. cerevisiae mlh1 rad18 strain growth inhibition, stronger effect = higher value; at 50.0 µM unless noted. Summed up: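 Inhibition values reflect reduced growth of mutant yeast versus vehicle-treated controls following compound exposure; the mutations affect DNA damage repair.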

Compounds without any hit were thinned out: in the full panel of roughly 79,000, 15% have a hit. Values without a mark were called inactive. Active and inactive are the calls of the source. Cut-off read from the data, not from the text of the source: active = growth inhibition above about 70%; inactive = the rest.

Consider `O=NN1C(c2ccccc2)CNC(=O)CC1c1ccccc1` (stereo unspecified), for which the growth inhibition in experiment [1] was -27%; in experiment [2] it was -1.4%; in experiment [3], -1.65%; in experiment [4], -8%; in experiment [5], 20.6%; in experiment [6] it was -18.2%.
For `COc1ccc(N=N/C(=N/NC(=O)c2cc(Cl)ccc2C(=O)c2ccccc2)c2ccc(N(CCC#N)CCC#N)cc2C)cc1`, the growth inhibition in experiment [1] is 3.2%; in experiment [2] it was 12.6%; in experiment [3], -32.9%; in experiment [4], 12.5%; in experiment [5] it was -11.9%; in experiment [6], 12.8%.
`CC(CC(=O)Nc1ccccc1CC(c1c[nH]c2ccccc12)c1c[nH]c2ccccc12)C(=O)O` (stereo unspecified): the growth inhibition in experiment [1] was 0.6%; in experiment [2] it was -14.2%; in experiment [3], 3.4%; in experiment [4], -12.9%; in experiment [5], 6.7%; in experiment [6] it was 17.5%.
With `ClCc1ccc(OCc2ccccc2)cc1`, the growth inhibition was -2.85% in experiment [1]; -1.45% in experiment [2]; -11.2% in experiment [3]; 9.3% in experiment [4]; -29.1% in experiment [5]; -6.25% in experiment [6].
Consider `COC1OC2COC(C)(C)OC2C2OC(C)(C)OC12` (stereo unspecified), for which the growth inhibition is 1.15% in experiment [1]; 5.35% in experiment [2]; 6.45% in experiment [3]; -6.25% in experiment [4]; -18.4% in experiment [5]; 16.3% in experiment [6].
As to `Nc1ccc(NC(=O)Nc2ccccc2)cc1`, the growth inhibition in experiment [1] was 5.65%; in experiment [2], -19.2%; in experiment [3], -0.7%; in experiment [4] it was -32.4%; in experiment [5] it was -22.3%; in experiment [6], -15.1%.
Take `c1cc2c(cc1C1=NNC(c3ccc4c(c3)OCO4)=NN1)OCO2`: the growth inhibition in experiment [1] was -13.3%; in experiment [2], 10.2%; in experiment [3], -7.45%; in experiment [4] it was 1.4%; in experiment [5], -4.95%; in experiment [6], -3.05%.
On to `CCC[N+](C)(C)CCC#N`, for which the growth inhibition is -4.55% in experiment [1]; 10.9% in experiment [2]; 4.2% in experiment [3]; -14% in experiment [4]; 17.1% in experiment [5]; 5.25% in experiment [6].
As for `COc1ccccc1C(=O)N/N=C/c1cccc([N+](=O)[O-])c1`, the growth inhibition in experiment [1] was -2.15%; in experiment [2], 3.1%; in experiment [3] it was 13.7%; in experiment [4], -11.7%; in experiment [5], 29.1%; in experiment [6], 4.75%.
Take `CCCCCC(=O)NNC(=O)CCCCC`: the growth inhibition in experiment [1] was 7.35%; in experiment [2], 13.8%; in experiment [3], 7.2%; in experiment [4], -4.95%; in experiment [5] it was -21.8%; in experiment [6], 15.1%.
Consider `CCN(CC)CCCC(C)Nc1cc(OC)c2nc(C)ccc2c1OC` (stereo unspecified), for which the growth inhibition in experiment [1] was -2.35%; in experiment [2], -0.4%; in experiment [3], -14.2%; in experiment [4], -5.9%; in experiment [5], -3.2%; in experiment [6], 14.9%.
With `CCCCCCCC1C(=O)OC2CC3C(C)=CC(=O)C(O)C3(C)C3C4(O)OCC23C1C(C)C4O` (stereo unspecified), the growth inhibition is 91.5% (active) in experiment [1]; 92.3% (active) in experiment [2]; 91% (active) in experiment [3]; 91.4% (active) in experiment [4]; 90.2% (active) in experiment [5]; 92.1% (active) in experiment [6].
Take `Cc1nc2ncnc(N)c2[nH]1`: the growth inhibition in experiment [1] is 3.55%; in experiment [2], -11%; in experiment [3] it was -12.5%; in experiment [4], -28.7%; in experiment [5], 11.2%; in experiment [6] it was -5.95%.
Consider `O=NN(CCCl)C(=O)Oc1ccccc1`, for which the growth inhibition is -1.95% in experiment [1]; -10.6% in experiment [2]; -0.05% in experiment [3]; 0.15% in experiment [4]; -1.9% in experiment [5]; -11.3% in experiment [6].
Take `COc1ccc(C2c3cc4c(cc3C(O)C3CCC(=O)N23)OCO4)cc1` (stereo unspecified): the growth inhibition was -31.6% in experiment [1]; 3.3% in experiment [2]; -17.2% in experiment [3]; -1.25% in experiment [4]; -7.4% in experiment [5]; -15.1% in experiment [6].
As for `COC1(OC)C(C#N)=C(c2ccccc2)C1(OC)OC`, the growth inhibition is -8% in experiment [1]; -6.25% in experiment [2]; -6.5% in experiment [3]; -19.9% in experiment [4]; -14% in experiment [5]; -6.8% in experiment [6].
For the compound `O=C(COCC(=O)N/N=C/C=C/c1ccccc1)N/N=C/C=C/c1ccccc1`, the growth inhibition in experiment [1] was 7.7%; in experiment [2] it was -6.3%; in experiment [3] it was -0.65%; in experiment [4] it was 3.35%; in experiment [5], -2.95%; in experiment [6] it was 19.2%.
With `NC(C(=O)O)c1ccc(CBr)cc1` (stereo unspecified), the growth inhibition in experiment [1] was 9.5%; in experiment [2], -12.3%; in experiment [3], -10.2%; in experiment [4], 4.25%; in experiment [5], -1.6%; in experiment [6] it was -64.5%.
In the case of `Cc1cc(C)c(S(=O)(=O)Oc2ccccc2)c(C)c1`, the growth inhibition in experiment [1] is -14.9%; in experiment [2] it was -7.15%; in experiment [3], -8.5%; in experiment [4], 1.7%; in experiment [5], 11.8%; in experiment [6] it was -36.7%.
Consider `CCSCCC#N`, for which the growth inhibition in experiment [1] was 11.2%; in experiment [2], 4.75%; in experiment [3], -13%; in experiment [4], 0.3%; in experiment [5] it was 8.1%; in experiment [6], -10.2%.
For the compound `CCOC(C)(Cc1ccccc1[N+](=O)[O-])OCC`, the growth inhibition in experiment [1] was 11.4%; in experiment [2], 4.3%; in experiment [3] it was -4.05%; in experiment [4], 2.5%; in experiment [5], -3.6%; in experiment [6] it was 18.5%.
